In PubChem BioAssay (NCATS):
Where “and” joins values, the source holds several entries; their conditions need not be identical. Equal values may be shown once. Inconclusive results are not listed. Calls of active or inactive are those of the source. Calls follow the shape of the dose curve; as a rule, active = well fitted cell-killing curve with a large enough effect; inconclusive = small, poorly fitted or top-dose-only effect; inactive = flat fitted curve, though single readings scatter. Where a SMILES comes first, the peptide text is derived from it. Bridges are numbered along the chain shown (N, C = ends). [ ]: non-standard residue; d: D form. The star is where a group is joined. X1 = CCC(C)C(N)C1=NC(C(=O)*)CS1; dOrn = NCCC[C@@H](N)C(=O)O

Assay: Cellular viability qHTS for adrenocortical cancer (ACC) cell line NCI-H295R (AID 1963990); also: nearly all actives have a fitted effect of over 60% in size
Conditions: CellTiter-Glo ATP luminescence, 48 h; series mostly up to 46.1 µM; activity change, negative = viability loss: at the top concentration
Description: PI: Naris Nilubol, MD Surgical Oncology Program, National Cancer Institute (NCI) National Institute of Health (NIH), Bethesda, Maryland Adrenocortical cancer (ACC) is a rare malignancy with poor survival outcomes and few treatment options. Currently, mitotane is the only FDA-approved therapy for ACC. Although adjuvant radiation therapy is rarely utilized, it has the potential to improve survival in select cases. Through a quantitative high-throughput drug screen (qHTS), we identified auranofin (AF), a thioredoxin reductase (TXNRD) inhibitor, as a promising candidate drug. This study aims to evaluate whether AF can enhance the efficacy of radiation therapy in the treatment of ACC. Two human ACC cell lines, SW-13 and NCI-H295R, were screened using the National Center for Advancing Translational Sciences (NCATS) Pharmaceutical Collection (NPC) and the Mechanism Interrogation PlatE (MIPE) library (~4,991 compounds). CellTiter-Glo (Cat # G7570, Promega, Madison, WI) was utilized to measure cell viability. Described herein are the results of the corresponding viability assay.
PROTOCOL TABLE (as described by Inglese J, Shamu CE and Guy RK. 2007) SEQUENCE No. (e.g., 1, 2, 3, etc.); […] (e.g., Cells, Incubation, Reagent, etc.); VALUE; DESCRIPTION. 1; Cells; 5 uL; white, solid-bottom, 1536-well tissue-culture treated plates. 2; Time; overnight culture at 37C with 5% CO2. 3; Compounds and control; 23 nL; Kalypsis pin tool (Wako USA) equipped with a 1536-well pin head to transfer to the assay plates. 4; Time; 48 hours; 37C with 5% CO2. 5; Reagent; 4 uL; CellTiter-Glo luminescent substrate mix. 6; Time; 20 min at room temperature. 7; Detection; Luminescence; ViewLux plate reader NOTES (numbers refer to Sequence numbers above) 1. NCI-H295R cells were harvested from a T175 flask and resuspended in ITS-supplemented DMEM serum-free medium at a concentration of 300 000 cells/mL. Then 5 uL of resuspended cells were dispensed into each well of white, solid-bottom, 1536-well tissue-culture-treated plates using a multidrop combi dispenser. The plates were covered with stainless steel gasket lids. 2-3. The plates were cultured overnight at 37C with 5% CO2. Twenty-three nL of compounds (eight selected concentrations from the NPC / MIPE) or positive control (10 mM stock of bortezomib) in DMSO was transferred to each well of the assay plate using a pin tool (Kalypsys, San Diego, CA, USA). The final concentration of the compounds in the 5 uL assay volume ranged from 0.5 nM to 46 uM. 4-6. After 48 hours of incubation at 37C and 5% CO2, 4 uL of CellTilter-Glo luminescent substrate mix (Promega, Madison, WI, USA) was added to each well. Then the plates were incubated for 20 minutes at room temperature. 7. After incubation, luminescence was measured using a ViewLux plate reader (PerkinElmer, Waltham, MA, USA) with a clear filter was used to measure the number of metabolically competent cells. To determine compound activity in the qHTS assay, the titration-response data for each sample was plotted and modeled by a four-parameter logistic fit yielding IC50 and efficacy (maximal response) values. Raw plate reads for each titration point were normalized relative to positive control ([…], 100% inhibition) and DMSO-only wells (basal, 0%). REFERENCES: Inglese J, Shamu CE and Guy RK, Reporting data from high throughput screening of small molecule libraries, Nature Chemical Biology, 2007, 3(8): 438-441. doi.org/10.1038/nchembio0807-438.
With NC(=O)c1ccc(I)c([N+](=O)[O-])c1 the “activity change, negative = viability loss” value was -35.2% (inactive). With CCC(C)C(N)C1=NC(C(=O)N[C@@H](CC(C)C)C(=O)N[C@H](CCC(=O)O)C(=O)N[C@H](C(=O)N[C@H]2CCCCNC(=O)[C@H](CC(N)=O)NC(=O)[C@@H](CC(=O)O)NC(=O)[C@H](Cc3cnc[nH]3)NC(=O)[C@@H](Cc3ccccc3)NC(=O)[C@H]([C@@H](C)CC)NC(=O)[C@@H](CCCN)NC2=O)[C@@H](C)CC)CS1 (stereo not given in full) (X1-L[dE]IK[dOrn]I[dF]H[dD]N; lactam 4-C) the “activity change, negative = viability loss” value was -9.21% [at 20 µM] (inactive). For COCCNCCCn1c(C(=O)CF)c(-c2ccc(C)cc2)c2c(N)ncnc21, the “activity change, negative = viability loss” value was -12.5% (inactive). With CN[C@H](CC(C)C)C(=O)N[C@H]1C(=O)N[C@@H](CC(N)=O)C(=O)N[C@H]2C(=O)N[C@H]3C(=O)N[C@H](C(=O)N[C@H](C(=O)O)c4cc(O)cc(O)c4-c4cc3ccc4O)[C@H](O)c3ccc(c(Cl)c3)Oc3cc2cc(c3O[C@@H]2O[C@H](CO)[C@@H](O)[C@H](O)[C@H]2O[C@H]2C[C@](C)(N)[C@H](O)[C@H](C)O2)Oc2ccc(cc2Cl)[C@H]1O the “activity change, negative = viability loss” value was -4.28% [at 20 µM] (inactive). For Cc1c(F)cc2c(=O)c(C(=O)O)cn3c2c1CCC3C (stereo not given), the “activity change, negative = viability loss” value was -24.8% (inactive). For Nc1ccc(S(=O)(=O)Nc2ccccc2)cc1, the “activity change, negative = viability loss” value was -8.36% (inactive). For O=C(O)CCC1CCC(c2cc(F)ccc2F)(S(=O)(=O)c2ccc(Cl)cc2)CC1 (stereo not given), the “activity change, negative = viability loss” value was -5.7% (inactive). For CCN1CCC[C@H]1CNC(=O)c1c(O)c(Cl)cc(Cl)c1OC, the “activity change, negative = viability loss” value was -1.26% (inactive). With CC(O)C(=O)O (stereo not given) the “activity change, negative = viability loss” value was 0.613% (inactive). For COc1ccc2cc([C@H](C)C(=O)O)ccc2c1, the Potency was “inactive”. With C[C@@H]1CC[C@@]2(OC1)O[C@H]1C[C@H]3[C@@H]4CC[C@H]5C[C@@H](O)CC[C@]5(C)[C@H]4CC(=O)[C@]3(C)[C@H]1[C@@H]2C the activity change, negative = viability loss was -14.3% [at 3.81 µM] (inactive). For CC(=O)NCCCCCC(=O)O, the “activity change, negative = viability loss” value was -9.2% (inactive). With COc1ccc(C[C@@H](C)[C@@H](C)Cc2ccc(OC)c(OC)c2)cc1OC the “activity change, negative = viability loss” value was -9.42% (inactive). With O=C(NO)c1cnc(N2C[C@H]3C[C@@H]2CN3c2cc(C(F)(F)F)ccn2)nc1 the Potency was 2.82 µM (active). With Cc1ccc(F)c(NC(=O)Nc2ccc(-c3cccc4[nH]nc(N)c34)cc2)c1 the Potency was 15.8 µM (active). For Cc1cccc(C)c1NC(=O)c1ccc(N)cc1, the “activity change, negative = viability loss” value was -11.8% (inactive). With CC(C)c1cnn2c(NCc3ccccc3)cc(N[C@@H](CO)[C@H](O)CO)nc12 the Potency was 0.631 µM (active). In the case of Cc1c(C(C)C)c(=O)n(-c2ccccc2)n1C, the “activity change, negative = viability loss” value is reported as 5.09% (inactive). With CCOC(=O)N1CCN(/[N+]([O-])=N/Oc2ccc([N+](=O)[O-])cc2[N+](=O)[O-])CC1 the Potency was 22.4 µM (active). In the case of O=C(O)[C@@H]1CSCN1, the “activity change, negative = viability loss” value is reported as -4.21% (inactive). With CNC(=O)c1c(I)c(NC(C)=O)c(I)c(C(=O)O)c1I the “activity change, negative = viability loss” value was -2.73% (inactive). In the case of COc1nc(C)cnc1NS(=O)(=O)c1cccnc1-c1ccc(-c2nnco2)cc1, the “activity change, negative = viability loss” value is reported as -4.18% (inactive). In the case of C[C@H]1O[C@@H](O[C@H]2[C@@H](O)C[C@H](O[C@H]3[C@@H](O)C[C@H](O[C@H]4CC[C@@]5(C)[C@H](CC[C@@H]6[C@@H]5C[C@@H](O)[C@]5(C)[C@@H](C7=CC(=O)OC7)CC[C@]65O)C4)O[C@@H]3C)O[C@@H]2C)C[C@H](O)[C@@H]1O, the Potency is reported as 0.126 µM (active). For CN[C@@H]1[C@H](O)[C@H](NC)[C@H]2O[C@@]3(O)C(=O)C[C@@H](C)O[C@H]3O[C@@H]2[C@H]1O, the “activity change, negative = viability loss” value was 2.14% (inactive). With OC[C@H]1O[C@H](O[C@]2(CCl)O[C@H](CCl)[C@@H](O)[C@@H]2O)[C@H](O)[C@@H](O)[C@H]1Cl the “activity change, negative = viability loss” value was -5.48% (inactive). In the case of C[C@H]1c2cccc(O)c2C(O)=C2C(=O)[C@]3(O)C(O)=C(C(N)=O)C(=O)[C@@H](N(C)C)[C@@H]3[C@@H](O)[C@@H]21, the Potency is reported as “inactive”. In the case of Cc1c(C(N)=O)cc([N+](=O)[O-])cc1[N+](=O)[O-], the “activity change, negative = viability loss” value is reported as -0.22% (inactive). For O=C(/C=C/c1ccccc1)OCc1ccccc1, the “activity change, negative = viability loss” value was -8.17% (inactive). In the case of CC(=O)N1CCN(c2ccc(O)cc2)CC1, the “activity change, negative = viability loss” value is reported as -11.4% (inactive). In the case of Cc1nc(Nc2ncc(C(=O)Nc3c(C)cccc3Cl)s2)cc(N2CCN(CCO)CC2)n1, the Potency is reported as 20.6 µM (active) and 25.1 µM (active). For Cc1cc(C(C)(C)C)c(O)c(C)c1CC1=NCCN1, the Potency was “inactive”. For Cc1cc(Nc2cc(CN3CCOCC3)c3nc(C)c(Cc4ccc(Cl)cc4F)n3n2)n[nH]1, the Potency was 7.94 µM (active). With COC(=O)C1=C(C)NC(C)=C(C(=O)OCCCN2CCC(c3ccccc3)(c3ccccc3)CC2)C1c1cccc([N+](=O)[O-])c1 (stereo not given) the Potency was 7.08 µM (active) and 8.2 µM (active). In the case of O=C(CCN1CCN(CCO)CC1)N1c2ccccc2Sc2ccc(C(F)(F)F)cc21, the “activity change, negative = viability loss” value is reported as -14.2% (inactive). In the case of O=C(Nc1nccs1)C(c1cc(F)ccc1O)N1Cc2ccccc2C1=O (stereo not given), the “activity change, negative = viability loss” value is reported as 1.21% (inactive). With c1cn2cc(-c3ccc4cn[nH]c4c3)nc(Nc3ccc(N4CCOCC4)cc3)c2n1 the “activity change, negative = viability loss” value was -20.9% (inactive). With COc1ccc2cc1Oc1cc3c(cc1OC)CC[N+](C)(C)[C@H]3Cc1ccc(cc1)Oc1c(OC)c(OC)cc3c1[C@@H](C2)[N+](C)(C)CC3 the “activity change, negative = viability loss” value was 0.0747% (inactive). In the case of COc1ccccc1C(=O)Nc1cc2c(cc1N1CCCCC1)n(C)c(=O)n2C, the “activity change, negative = viability loss” value is reported as -15.8% (inactive). With C[n+]1c2cc(N)ccc2cc2ccc(N)cc21 (tested in a mixture with another compound) the Potency was 1.3 µM (active). For C[C@H]1O[C@H](O[C@H]2[C@H](O)[C@@H](O)[C@@H](O[C@H]3[C@H](O)[C@@H](O)C(O)O[C@@H]3CO)O[C@@H]2CO)[C@H](O)[C@@H](O)[C@@H]1N[C@H]1C=C(CO)[C@@H](O)[C@H](O)[C@H]1O (stereo not given in full), the “activity change, negative = viability loss” value was -2.95% (inactive).
